PTAP TSG101 blk: qHTS Assay for Iinhibitors of HIV-1 Budding by Blocking the Interaction of PTAP/TSG101. 340,000 tested, under 10 active. Tumor susceptibility gene 101 protein (Homo sapiens), Q99816. Fluorescence polarization, FITC-PTAP peptide / Tsg101 binding. Potency, µM (highest dose often 115 µM), most hits filed as inhibitors; active = well fitted inhibition curve with a large enough effect in the main read-out, with a control signal flat, not every such curve was filed as active; inconclusive = small, poorly fitted or top-dose-only effect, or effect the other way, or a change in a side signal; inactive = no such curve, though single readings can be large or run the other way
Target sequence (Q99816 whole entry, looked up): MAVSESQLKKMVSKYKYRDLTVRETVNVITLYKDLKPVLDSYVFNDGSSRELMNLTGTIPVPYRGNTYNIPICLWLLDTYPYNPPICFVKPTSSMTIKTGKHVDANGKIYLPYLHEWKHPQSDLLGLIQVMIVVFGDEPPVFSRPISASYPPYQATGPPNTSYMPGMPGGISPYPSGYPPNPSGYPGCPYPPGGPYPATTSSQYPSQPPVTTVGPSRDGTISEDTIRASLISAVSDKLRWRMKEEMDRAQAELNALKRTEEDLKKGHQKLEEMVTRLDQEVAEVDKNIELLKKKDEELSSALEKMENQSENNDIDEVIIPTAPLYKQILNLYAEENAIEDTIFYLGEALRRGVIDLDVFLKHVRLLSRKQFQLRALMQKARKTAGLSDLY
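Compounds were pin-transferred onto Tsg101 binding domain (10 uM final) in HEPES pH 7.5 buffer, then FITC-PTAP peptide was added at 50 nM final. After 20 min at RT, polarization reported peptide displacement across a qHTS concentration series.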
A-T KAP1 phos: qHTS Assay for Identifying a Potential Treatment of Ataxia-Telangiectasia; F2112 A-T fibroblasts, KAP-1 phosphorylation AlphaLISA; neocarzinostatin DNA damage 30 min before lysis; Potency, µM (doses to about 57.5 µM), hits mostly activators; hit rate 0.19% among 320,000; note: nearly all actives have a fitted effect of over 45% in size
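hTERT-immortalized A-T patient fibroblasts (F2112), 500 cells/well in OPTI-MEM, 1% FBS, got compounds for 60 min, then NCS for 30 min at 37C. Lysates were then assayed for phospho-KAP-1 by AlphaLISA (anti-pKAP1 donor, anti-KAP1 acceptor beads), 6 hr at 25C.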
CBFb RUNX1 block: qHTS Assay for Compounds Blocking the Interaction Between CBF-beta and RUNX1 for the Treatment of Acute Myeloid Leukemia; Potency, µM (series often up to 59.8 µM), hits mostly inhibitors; Runt-related transcription factor 1 (Homo sapiens) + Core-binding factor subunit beta …; AlphaScreen CBFb-His/RUNX1-biotin binding, biochemical; 230,000 tested, under 10 active; AID 1477, 2009
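CBF-beta (His) and RUNX1 (biotin), 30 nM each; 20 min preassociation; + compound, 15 min; + beads 50 ng each (Ni, streptavidin), 90 min; RT; AlphaScreen read.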
IMPase Li cell: qHTS Assay for Identifying the Cell-Membrane Permeable IMPase Inhibitors: Potentiation with Lithium; CHO-M1 cells, IP1 TR-FRET (IP-One), carbachol + lithium; Potency, µM (top dose mostly 59.4 µM), actives largely listed as inhibitors; hit rate 0.35% among 210,000; AID 1457, 2008;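 note: IP1 builds up when IMPase is blocked and the TR-FRET signal falls; nearly all actives have a fitted effect of over 50% in size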
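CHO cells stably expressing M1 receptor (2000/well, cultured 16–30 h) treated 30 min at 37C with compound plus low lithium. Cytosolic IP1 by TR-FRET (665/620 ratio and 620 channel) after 10 min lysis; AC50 by Hill fit.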
Hits are given with their value; - = inactive; ? = inconclusive; . = no result given; [ ] = another dose, or the depositor's remark. An excerpt weighted towards active compounds, which were near 0.37% of everything screened. Unless noted, calls come from the whole dose curve; as a rule, active = well fitted curve in the direction sought with a large enough effect; inconclusive = small, poorly fitted or top-dose-only effect, or another doubt; inactive = no such curve, though single readings can be large; an effect the other way counts as inactive or inconclusive.

SMILES	PTAP TSG101 blk	A-T KAP1 phos	CBFb RUNX1 block	IMPase Li cell
COc1ccc(C2CC(c3cccs3)=NN2c2ccc(C=O)cc2)cc1 (stereo unspecified)	?	25µM	-	?
O=C(NCCCNC(=O)c1c(F)cccc1F)c1c(F)cccc1F	-	-	.	.
S=c1[nH]nc(COc2ccccc2)n1/N=C/c1cccc(Cl)c1Cl	-	-	.	.
COc1ccc(/C=N/NC(=O)c2ccc(C)nc2)cc1O	-	-	.	.
CCN1/C(=C/c2ccc3cc(C)cc(C)c3[n+]2CC)Sc2cc(C)ccc21	-	-	?	11µM
Cc1nnc(NC(=O)CSc2nc(C(C)C)nc3ccccc23)s1	-	-	-	7.94µM
CC(=O)Nc1ccc(C2CC(c3ccc(Cl)cc3)=NN2c2ccccc2)cc1 (stereo unspecified)	-	25.1µM	.	.
CC1=CS/C(=C(/C#N)C(=O)NCc2ccco2)N1c1ccccc1	-	-	-	-
CC(C)CCNc1ncnc2c1cnn2Cc1ccccc1Cl	-	-	.	.
O=C(NCCN1CCN(c2ccccc2)CC1)c1cccn2c(=O)c3cc(Cl)ccc3nc12	-	-	-	-
FC(F)(F)c1cccc(OCC2CNC(=S)O2)c1 (stereo unspecified)	-	10µM	-	.
CCOC(=O)c1cc(-c2ccccc2)sc1NC(=O)COC(=O)c1ccc(Cl)c(S(N)(=O)=O)c1	-	-	-	12.6µM
Cc1nc(N[C@@H](Cc2c[nH]c3ccccc23)C(=O)O)c2oc3ccccc3c2n1	-	-	-	11.2µM
Fc1ccc(C2CC(c3cccs3)=NN2c2ccccc2)cc1 (stereo unspecified)	-	32µM	?	-
c1ccc(CN2CCC(Nc3nc(-c4cccnc4)nc4ccccc34)CC2)cc1	-	-	-	-
O=C(NC1CCCCC1)N(CCN1CCCC1)Cc1cc2cc3c(cc2[nH]c1=O)OCCO3	-	-	-	-
O=C(NCCc1ccccc1Cl)c1ccc2nc3ccccc3c(=O)n2c1	-	-	.	.
COC(=O)N1C(=O)[C@@](CC(C)C)(c2ccccc2)N1C(=O)OC	.	35µM	.	.
CCC(=O)N=c1sc2c(C)cc(C)cc2n1CC(=O)OC	-	-	-	12.6µM
O=C(CSc1nc(Nc2ccccc2)nc(N2CCOCC2)n1)Nc1ccc([N+](=O)[O-])cc1	-	-	-	-
CC(=O)Nc1ccc(NC2=C(Cl)C(=O)c3ccccc3C2=O)cc1	-	3.2µM	-	-
Cc1ccc(C(=O)NCCc2c[nH]c3ccccc23)c(C)c1	-	25.1µM	.	.
CC1CCCCC1NC(=O)c1cc2c(=O)n3ccccc3nc2n1C (stereo unspecified)	-	?	.	.
CC(=O)Nc1ccc(C2=NN(c3ccccc3)C(c3ccccc3)C2)cc1 (stereo unspecified)	-	22.4µM	.	.
C=C(C)n1c(=O)n(Cc2ccc(C)cc2)c2ccccc21	-	-	.	.
SMILES	PTAP TSG101 blk	A-T KAP1 phos	CBFb RUNX1 block	IMPase Li cell
COc1ccc(COc2ccc3c(C)cc(=O)oc3c2)cc1	-	-	.	.
COC(=O)Cn1c(=NC(=O)C2CC2)sc2c(C)cc(C)cc21	-	.	.	.
CN1CC[n+]2c(CN3C(=O)c4ccccc4C3=O)csc21	-	-	-	-
COc1cccc(CN2C(=O)c3cccc(N)c3C2=O)c1	-	25µM	-	-
COc1cc2c(cc1NC(=O)CN1CCN(S(=O)(=O)c3ccccc3F)CC1)oc1ccccc12	-	.	-	5.62µM
Cc1nc(NC(=O)c2ccco2)sc1C(=O)O	-	-	.	.
Cc1ccc(-n2c(=S)[nH]c3sc4c(c3c2=O)CCC4)cc1	-	-	-	11.2µM
O=C(NCC(Cl)c1ccc2ccccc2c1)c1c(F)cccc1F (stereo unspecified)	-	20µM	.	.
COc1ccc(CN2CNc3nc4ccccc4n3C2)cc1	-	.	-	-
COC(=O)C1=CN(C2CC2)C=C(C(=O)OC)C1c1ccc(C(F)(F)F)cc1	-	-	-	-
CCN(CC)c1ccc2c(C)cc(=O)oc2c1	-	31.6µM	-	-
Cc1ccc2nc(-c3ccc(N)cc3)sc2c1	-	-	-	.
C=CCn1c(NC(=O)c2ccc(Br)o2)c(S(=O)(=O)c2ccccc2)c2nc3ccccc3nc21	-	.	-	10µM
Cc1cc(C)n(-c2ccc(S(=O)(=O)N3CCOCC3)cc2[N+](=O)[O-])n1	-	39.8µM	-	.
COC(=O)CCc1c(C)c(C(=O)c2cc(OC)c(OC)c(OC)c2)c2ccccn12	-	3.55µM	.	.
Nc1ccc2nc(-c3ccccc3)sc2c1	-	.	-	11µM
COc1ccccc1NC(=O)/C(C#N)=C/c1cc([N+](=O)[O-])ccc1N1CCCC1	?	-	-	-
CCOC(=O)Cc1c(C)c2ccc(N(CC)CC)cc2oc1=O	-	25.1µM	?	.
CCCCCn1c(Sc2nc3ccccc3s2)nc2c1c(=O)[nH]c(=O)n2C	-	-	-	12.6µM
CCOC(=O)Cn1c(=O)n(Cc2ccccc2)c(=O)c2cccnc21	-	-	.	.
COC(=O)N1C(=O)[C@](CC(C)C)(c2ccccc2)N1C(=O)OC	-	-	.	.
O=C(O)c1ccc(N2N=C(c3ccccc3)CC2c2ccccc2)cc1 (stereo unspecified)	-	-	.	.
COC(=O)CCCC1=CC2=CC(=O)C(C)(OC(=O)c3cccs3)C(=O)C2=CN1C1CCCCC1 (stereo unspecified)	-	25µM	-[13.1 µM]	-
S=c1[nH]nc(-c2cccc(Br)c2)o1	-	-	-	10µM
COc1cccc(-c2cc3nc(-c4ccccc4)cc(N4CCC5(CC4)OCCO5)n3n2)c1	-	-	?	11.2µM
SMILES	PTAP TSG101 blk	A-T KAP1 phos	CBFb RUNX1 block	IMPase Li cell
Nc1ccc(-c2nc3cc([N+](=O)[O-])ccc3o2)cc1	-	39.8µM	-	.
COc1cc(Cl)ccc1OCc1cc(C(=O)N2C[C@H]3CC[C@H]2C3)no1	.	-	.	.
NC(=O)c1ccc(NC(=O)C2CCCC2)cc1	-	-	.	.
COc1ccc(C2CC(c3ccccc3)=NN2c2ccc(/C=N/NC(=O)c3ccncc3)cc2)cc1 (stereo unspecified)	-	-	?	-
Cc1ccccc1C(=O)NN(C)c1nc2ccccc2nc1C(F)(F)F	-	-	-	5.6µM
N#Cc1c2n(c3c(=O)n(Cc4ccccc4Cl)cnc13)CCCC2	-	-	-	-
Cc1sc2ncnc(SC(C)C#N)c2c1C (stereo unspecified)	-	-	-	-
Oc1ccccc1C1=NN(c2ccccc2)C(c2ccc(F)cc2)C1 (stereo unspecified)	-	-	.	.
CCCCCn1c(Sc2ncccn2)nc2c1c(=O)[nH]c(=O)n2C	-	-	-	-
O=C(C1CCC1)N1CCc2cc(S(=O)(=O)NCCCN3CCCCC3)ccc21	-	-	.	.
O=C(CSc1nnc2sc3ccccc3n12)N1CCN(c2ccccc2)CC1	-	-	-	-
CCOC(=O)c1sc(=S)[nH]c1C	-	.	.	.
